# Counter-ions that a name gives are not always drawn. ± gives the standard deviation of the averaged measurements.
# Columns and labels:
# [1] = system: Saccharomyces cerevisiae BY4741 SeMeCo community; test: mean cell size (pixel area) (pixels); higher = larger cells; conditions: 10 µM; 24 h; SM minimal medium
# Outline: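 In this assay, mean cell pixel area per well was obtained from automated confocal images of paraformaldehyde-fixed yeast analysed in Harmony. The cells were a Saccharomyces cerevisiae BY4741 community with four plasmids, each complementing one auxotrophy and carrying a fluorescent marker, grown for 24 h in SM medium with drug at a final 10 µM in 384-well plates. Values are averaged across 3 replicates. Same SeMeCo high-content imaging drug screen: Selleck FDA-approved drugs at 10 µM, 24 h in SM medium, 384-well plates, 3 replicates.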
# [2] = system: Saccharomyces cerevisiae BY4741 SeMeCo community; test: z-score of prototroph abundance vs DMSO median; higher = larger share of this subpopulation than in DMSO controls; conditions: 10 µM; 24 h; SM minimal medium; subpopulation (auxotrophy): Prototroph
# Outline: (§1)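 Scoring was based on each subpopulation's abundance, expressed as a z-score against the vehicle-well median. A Saccharomyces cerevisiae BY4741 community with four plasmids, each restoring one auxotrophy and encoding a distinct fluorescent protein, was pre-grown overnight to OD600 1.0, diluted to 0.3, and added at 70 µl to 384-well plates acoustically predosed with library drugs (10 µM final). It then grew 24 h in minimal SM medium before paraformaldehyde fixation and automated confocal microscopy, with single-auxotroph fluorescent strains setting thresholds and autofluorescence correction.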
# [3] = system: Saccharomyces cerevisiae BY4741 SeMeCo community; test: z-score of subpopulation abundance vs DMSO median, subpopulation auxotrophic for M; higher = larger share of this subpopulation than in DMSO controls; conditions: 10 µM; 24 h; SM minimal medium; subpopulation (auxotrophy): M
# Outline: as §1
# [4] = system: Saccharomyces cerevisiae BY4741 SeMeCo community; test: z-score of subpopulation abundance vs DMSO median, subpopulation auxotrophic for L; higher = larger share of this subpopulation than in DMSO controls; conditions: 10 µM; 24 h; SM minimal medium; subpopulation (auxotrophy): L
# Outline: as §1
# [5] = system: Saccharomyces cerevisiae BY4741 SeMeCo community; test: z-score of subpopulation abundance vs DMSO median, subpopulation auxotrophic for U; higher = larger share of this subpopulation than in DMSO controls; conditions: 10 µM; 24 h; SM minimal medium; subpopulation (auxotrophy): U
# Outline: as §1
# [6] = system: Saccharomyces cerevisiae BY4741 SeMeCo community; test: z-score of subpopulation abundance vs DMSO median, subpopulation auxotrophic for H; higher = larger share of this subpopulation than in DMSO controls; conditions: 10 µM; 24 h; SM minimal medium; subpopulation (auxotrophy): H
# Outline: as §1
# [7] = system: Saccharomyces cerevisiae BY4741 SeMeCo community; test: z-score of subpopulation abundance vs DMSO median, subpopulation auxotrophic for LU; higher = larger share of this subpopulation than in DMSO controls; conditions: 10 µM; 24 h; SM minimal medium; subpopulation (auxotrophy): LU
# Outline: as §1
# [8] = system: Saccharomyces cerevisiae BY4741 SeMeCo community; test: z-score of subpopulation abundance vs DMSO median, subpopulation auxotrophic for LM; higher = larger share of this subpopulation than in DMSO controls; conditions: 10 µM; 24 h; SM minimal medium; subpopulation (auxotrophy): LM
# Outline: as §1
# [9] = system: Saccharomyces cerevisiae BY4741 SeMeCo community; test: z-score of subpopulation abundance vs DMSO median, subpopulation auxotrophic for HM; higher = larger share of this subpopulation than in DMSO controls; conditions: 10 µM; 24 h; SM minimal medium; subpopulation (auxotrophy): HM
# Outline: as §1
# [10] = system: Saccharomyces cerevisiae BY4741 SeMeCo community; test: z-score of subpopulation abundance vs DMSO median, subpopulation auxotrophic for HU; higher = larger share of this subpopulation than in DMSO controls; conditions: 10 µM; 24 h; SM minimal medium; subpopulation (auxotrophy): HU
# Outline: as §1
# [11] = system: Saccharomyces cerevisiae BY4741 SeMeCo community; test: z-score of subpopulation abundance vs DMSO median, subpopulation auxotrophic for UM; higher = larger share of this subpopulation than in DMSO controls; conditions: 10 µM; 24 h; SM minimal medium; subpopulation (auxotrophy): UM
# Outline: as §1
# [12] = system: Saccharomyces cerevisiae BY4741 SeMeCo community; test: z-score of subpopulation abundance vs DMSO median, subpopulation auxotrophic for HL; higher = larger share of this subpopulation than in DMSO controls; conditions: 10 µM; 24 h; SM minimal medium; subpopulation (auxotrophy): HL
# Outline: as §1
# [13] = system: Saccharomyces cerevisiae BY4741 SeMeCo community; test: z-score of subpopulation abundance vs DMSO median, subpopulation auxotrophic for HLU; higher = larger share of this subpopulation than in DMSO controls; conditions: 10 µM; 24 h; SM minimal medium; subpopulation (auxotrophy): HLU
# Outline: as §1
# [14] = system: Saccharomyces cerevisiae BY4741 SeMeCo community; test: z-score of subpopulation abundance vs DMSO median, subpopulation auxotrophic for HLM; higher = larger share of this subpopulation than in DMSO controls; conditions: 10 µM; 24 h; SM minimal medium; subpopulation (auxotrophy): HLM
# Outline: as §1
# [15] = system: Saccharomyces cerevisiae BY4741 SeMeCo community; test: z-score of subpopulation abundance vs DMSO median, subpopulation auxotrophic for HUM; higher = larger share of this subpopulation than in DMSO controls; conditions: 10 µM; 24 h; SM minimal medium; subpopulation (auxotrophy): HUM
# Outline: as §1
# [16] = system: Saccharomyces cerevisiae BY4741 SeMeCo community; test: z-score of subpopulation abundance vs DMSO median, subpopulation auxotrophic for LUM; higher = larger share of this subpopulation than in DMSO controls; conditions: 10 µM; 24 h; SM minimal medium; subpopulation (auxotrophy): LUM
# Outline: as §1
# [17] = system: Saccharomyces cerevisiae BY4741 SeMeCo community; test: z-score of subpopulation abundance vs DMSO median, subpopulation auxotrophic for HLUM; higher = larger share of this subpopulation than in DMSO controls; conditions: 10 µM; 24 h; SM minimal medium; subpopulation (auxotrophy): HLUM
# Outline: as §1
Compound,mean cell size [1],z-score of prototroph abundance [2],z-score of subpopulation abundance [3],z-score of subpopulation abundance [4],z-score of subpopulation abundance [5],z-score of subpopulation abundance [6],z-score of subpopulation abundance [7],z-score of subpopulation abundance [8],z-score of subpopulation abundance [9],z-score of subpopulation abundance [10],z-score of subpopulation abundance [11],z-score of subpopulation abundance [12],z-score of subpopulation abundance [13],z-score of subpopulation abundance [14],z-score of subpopulation abundance [15],z-score of subpopulation abundance [16],z-score of subpopulation abundance [17]
CC1(C)S[C@@H]2[C@H](NC(=O)C(c3ccccc3)S(=O)(=O)O)C(=O)N2[C@H]1C(=O)O (some centres undefined) [Sulbenicillin Sodium],12.35 ± 0.08,-0.72,0.41,-0.32,1.09,1.2,1.06,-0.34,-0.06,0.51,1.5,0.63,0.86,3.16,0.43,0.65,1.16
O=c1[nH]c(=O)n([C@H]2C[C@H](O)[C@@H](CO)O2)cc1/C=C/Br [Brivudine],12.41 ± 0.042,0.4,0.48,-2.11,0.12,-2.5,-0.22,-1.47,-0.22,-0.94,0.16,-1.84,-0.95,-1.12,-0.74,-0.74,-1.13
COc1ccc2cc([C@H](C)C(=O)O)ccc2c1 [Naproxen],13 ± 0.17,2.14,-1.11,-0.03,-1.21,0.45,-1.6,-0.86,-0.37,-1.2,-2.93,0.23,-0.86,1.33,-1.97,-0.97,-0.08
CCc1cccc2c3c([nH]c12)C(CC)(CC(=O)O)OCC3 (centres undefined) [Etodolac],12.5 ± 0.19,1.07,-0.55,-0.55,0.62,–,0.31,0.26,-0.61,-0.8,-0.43,-0.44,-0.48,-0.82,-0.52,-0.9,-0.89
CC[C@H](C)C(=O)O[C@H]1C[C@@H](C)C=C2C=C[C@H](C)[C@H](CC[C@@H]3C[C@@H](O)CC(=O)O3)[C@H]21 [Lovastatin],11.9 ± 0.13,-1.34,0.85,-0.96,0.87,–,0.16,-0.13,0.4,0.59,1.08,0.97,0.37,0.86,1.12,0.48,0.35
Clc1ccc(COC(Cn2ccnc2)c2ccc(Cl)cc2Cl)cc1 (centres undefined) [Econazole nitrate],11.9 ± 0.2,-8.44,-2.24,-3.48,3.05,–,1.14,-1.64,2.52,12.4,10.3,5.56,6.46,10.7,6.6,1.67,9.87
Fc1ccc(C(c2ccc(F)cc2)N2CCN(C/C=C/c3ccccc3)CC2)cc1 [Flunarizine 2HCl],12.38 ± 0.06,-1.16,-0.21,2.04,-0.07,0.98,0.52,1.5,1.01,0.97,-0.39,0.64,0.59,1.25,0.51,1.42,1.3
CC(NCCC(c1ccccc1)c1ccccc1)c1ccccc1 (centres undefined) [Fendiline hydrochloride],12.1 ± 0.2,1.56,-1.56,0.03,-0.43,-1.47,-0.77,-0.45,-1.15,-0.97,-1.15,-0.41,-0.27,-0.59,-0.72,0.05,-0.29
CC/C=C(\C(=O)N[C@@H]1C(=O)N2C(C(=O)OCOC(=O)C(C)(C)C)=C(COC(N)=O)CS[C@H]12)c1csc(N)n1 [Cefcapene Pivoxil Hydrochloride],12.3 ± 0.31,-1.27,0.11,0.38,0.38,1.15,0.9,0.55,1.27,1,0.67,0.18,-0.22,0.64,1.18,0.63,0.1
CO[C@@H]1[C@H](OC(=O)/C=C/C=C/C=C/C=C/C(=O)O)CC[C@]2(CO2)[C@H]1[C@@]1(C)O[C@@H]1CC=C(C)C [Fumagillin],12.24 ± 0.059,-1.67,-0.12,1.24,0.58,1.11,1.51,2.31,1.85,1.17,0.11,1.92,2.31,1.1,0.96,2.33,1.71
COc1ccc(C[C@H](N)C(=O)N[C@H]2[C@@H](O)[C@H](n3cnc4c(N(C)C)ncnc43)O[C@@H]2CO)cc1 [Puromycin 2HCl],12.5 ± 0.13,-0.54,0.81,-0.61,0.92,-0.66,-0.06,-0.47,0,0.15,1.61,-0.16,-0.44,-0.12,0.39,-0.39,-0.22
CC(C(=O)O)c1ccc2c(c1)CC(=O)c1ccccc1S2 (centres undefined) [Zaltoprofen],12.82 ± 0.12,0.63,1.11,-0.47,0.2,0.04,-0.2,-0.57,0.46,-0.7,-1.01,-0.14,-0.03,0.64,-0.7,-0.71,-0.59
Cc1cc(C)nc(NS(=O)(=O)c2ccc(N)cc2)n1 [Sulfamethazine Sodium Salt],12.28 ± 0.095,0.49,-1.42,0.3,-0.43,0.36,-0.11,-0.63,-0.79,0.05,-0.8,-0.24,-0.28,-0.15,-0.93,-0.01,0.81
CN(CCN1CCC(OC(=O)Nc2ccccc2-c2ccccc2)CC1)C(=O)c1ccc(CN2CCC(C(N)=O)CC2)cc1 [Revefenacin],12.17 ± 0.043,-0.26,1.54,-0.42,0.17,-0.6,0.12,0.16,0.49,-0.27,–,-0.32,-0.13,-0.49,0.24,0.17,-0.7
